According to PubChem BioAssay (EPA / NIEHS):
Calls of active or inactive are those of the source. Rule for the calls: active = hit-call score of the fitted dose curve at least 0.9, where 1 is the maximum; inactive = score below 0.9.

Columns and labels:
[1] = BSK_CASM3C_SRB: Viability Assessment in the BioMAP Diversity Plus: CASM3C Assay (AID 2283050); conditions: primary human coronary artery smooth muscle cells;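 note: total protein by SRB staining as cytotoxicity measure in parallel cultures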
[2] = read-out: Thrombomodulin, THBD (gene 7056); assay: BSK_CASM3C_Thrombomodulin: BioMAP Diversity Plus: CASM3C Assay for Thrombomodulin Biomarker Activity (AID 2283051); conditions: primary human coronary artery smooth muscle cells; actives raise or lower the signal;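 note: thrombomodulin protein level measured by ELISA 24 h after dosing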
[3] = read-out: Tissue Factor, F3 (gene 2152); assay: BSK_CASM3C_TissueFactor: BioMAP Diversity Plus: CASM3C Assay for Tissue Factor Biomarker Activity (AID 2283052); conditions: primary human coronary artery smooth muscle cells; actives raise or lower the signal;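 note: cell surface tissue factor protein level read by ELISA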
[4] = read-out: Interferon-gamma inducible Protein 10 (IP10), CXCL10 (gene 3627); assay: BSK_hDFCGF_IP10: BioMAP Diversity Plus: hDFCGF Assay for Interferon-gamma inducible Protein 10 (IP10) Biomarker Activity (AID 2283053); conditions: primary human foreskin fibroblasts; actives raise or lower the signal
Procedure, shortened: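 IP-10 levels, quantified by ELISA, are taken from human foreskin fibroblast cultures 24 h after chemical treatment, with DMSO serving as negative control and baseline for bidirectional analysis.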

[5] = read-out: Urokinase-type plasminogen activator receptor (uPAR), PLAUR (gene 5329); assay: BSK_CASM3C_uPAR: BioMAP Diversity Plus: CASM3C Assay for Urokinase-type plasminogen activator receptor (uPAR) Biomarker Activity (AID 2283054); conditions: primary human coronary artery smooth muscle cells; actives raise or lower the signal;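 note: cell-surface uPAR protein level quantified by ELISA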
[6] = read-out: Vascular cell adhesion molecule 1 (VCAM1), VCAM1 (gene 7412); assay: BSK_CASM3C_VCAM1: BioMAP Diversity Plus: CASM3C Assay for Vascular cell adhesion molecule 1 (VCAM1) Biomarker Activity (AID 2283055); conditions: primary human coronary artery smooth muscle cells; actives raise or lower the signal;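 note: VCAM-1 protein level quantified by ELISA on the cells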
[7] = read-out: Epidermal growth factor receptor (EGFR), EGFR (gene 1956); assay: BSK_hDFCGF_EGFR: BioMAP Diversity Plus: hDFCGF Assay for Epidermal growth factor receptor (EGFR) Biomarker Activity (AID 2283057); conditions: primary human foreskin fibroblasts; actives raise or lower the signal
Procedure, shortened: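 Measured by ELISA: EGFR levels on primary human foreskin fibroblasts 24 h after chemical treatment, analysed relative to DMSO with bidirectional fitting.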

[8] = read-out: Interleukin-8 (IL8), CXCL8 (gene 3576); assay: BSK_hDFCGF_IL8: BioMAP Diversity Plus: hDFCGF Assay for Interleukin-8 (IL8) Biomarker Activity (AID 2283058); conditions: primary human foreskin fibroblasts; actives raise or lower the signal
Procedure, shortened: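 Fibroblast monolayers (human foreskin, hDFCGF) received test chemical for 24 h before ELISA detection of IL-8; either increases or decreases relative to DMSO count as activity.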

[9] = BSK_hDFCGF_Proliferation: Cell Proliferation Assessment in the BioMAP Diversity Plus: hDFCGF Assay (AID 2283059); conditions: primary human foreskin fibroblasts;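 note: curves fitted for both rise and fall of signal versus DMSO baseline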
Procedure, shortened: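 This proliferation readout used SRB total-protein staining of human foreskin fibroblasts […], normalized to DMSO with bidirectional curve fitting.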

[10] = read-out: Macrophage colony-stimulating factor (MCSF), CSF1 (gene 1435); assay: BSK_hDFCGF_MCSF: BioMAP Diversity Plus: hDFCGF Assay for Macrophage colony-stimulating factor (MCSF) Biomarker Activity (AID 2283060); conditions: primary human foreskin fibroblasts; actives raise or lower the signal
Procedure, shortened: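 fibroblasts (human foreskin, primary), 24 h post-dose; M-CSF by ELISA; bidirectional fit, DMSO = baseline.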

[11] = BSK_hDFCGF_SRB: Viability Assessment in the BioMAP Diversity Plus: hDFCGF Assay (AID 2283061); conditions: primary human foreskin fibroblasts;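 note: cells exposed to compound for 24 h before the read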
Procedure, shortened: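 SRB-based viability read on primary human skin fibroblasts at 24 h: TCA fixation, 0.1% dye, 560 nm. Gain or loss of signal is fitted against the DMSO negative control.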

[12] = read-out: TIMP metallopeptidase inhibitor 1 (TIMP1), TIMP1 (gene 7076); assay: BSK_hDFCGF_TIMP1: BioMAP Diversity Plus: hDFCGF Assay for TIMP metallopeptidase inhibitor 1 (TIMP1) Biomarker Activity (AID 2283062); conditions: primary human foreskin fibroblasts; actives raise or lower the signal
Procedure, shortened: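 Bidirectional curve fitting against DMSO baseline yielded this endpoint, based on ELISA detection of TIMP-1 in primary human foreskin fibroblasts exposed to compound for 24 h.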

[13] = read-out: Monokine induced gamma interferon (MIG), CXCL9 (gene 4283); assay: BSK_hDFCGF_MIG: BioMAP Diversity Plus: hDFCGF Assay for Monokine induced gamma interferon (MIG) Biomarker Activity (AID 2283063); conditions: primary human foreskin fibroblasts; actives raise or lower the signal
Procedure, shortened: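 Endpoint derived by bidirectional fitting relative to DMSO; MIG quantified via ELISA in primary human foreskin fibroblasts harvested 24 h after dosing.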

[14] = read-out: Matrix Metallopeptidase 1 (MMP1), MMP1 (gene 4312); assay: BSK_hDFCGF_MMP1: BioMAP Diversity Plus: hDFCGF Assay for Matrix Metallopeptidase 1 (MMP1) Biomarker Activity (AID 2283064); conditions: primary human foreskin fibroblasts; actives raise or lower the signal
Procedure, shortened: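 Primary human foreskin fibroblasts exposed to chemicals for 24 h; MMP1 measured by ELISA. Cytotoxicity tracked by SRB staining in parallel cultures; bidirectional fit relative to DMSO.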

[15] = read-out: Vascular cell adhesion molecule 1 (VCAM1), VCAM1 (gene 7412); assay: BSK_hDFCGF_VCAM1: BioMAP Diversity Plus: hDFCGF Assay for Vascular cell adhesion molecule 1 (VCAM1) Biomarker Activity (AID 2283065); conditions: primary human foreskin fibroblasts; actives raise or lower the signal;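 for AC50: VCAM-1 protein level quantified by ELISA after 24 h chemical exposure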
Procedure, shortened: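 Measured after 24 h chemical treatment of primary human skin fibroblasts, VCAM-1 was detected by ELISA and concentration-response analysed in both directions versus DMSO vehicle.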

[16] = read-out: Intercellular Adhesion Molecule 1 (ICAM1), ICAM1 (gene 3383); assay: BSK_KF3CT_ICAM1: BioMAP Diversity Plus: KF3CT Assay for Intercellular Adhesion Molecule 1 (ICAM1) Biomarker Activity (AID 2283067); conditions: primary human keratinocytes with fibroblasts; actives raise or lower the signal
Procedure, shortened: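 Bidirectional curve fitting against a DMSO baseline was applied to ICAM-1 ELISA signal from primary human skin co-cultures harvested 24 h after treatment, with SRB staining of parallel wells for overt cytotoxicity.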

[17] = read-out: Interferon-gamma inducible Protein 10 (IP10), CXCL10 (gene 3627); assay: BSK_KF3CT_IP10: BioMAP Diversity Plus: KF3CT Assay for Interferon-gamma inducible Protein 10 (IP10) Biomarker Activity (AID 2283068); conditions: primary human keratinocytes with fibroblasts; actives raise or lower the signal
Procedure, shortened: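 Signal is secreted/surface IP-10 by ELISA in a human primary skin co-culture of keratinocytes and foreskin fibroblasts, taken 24 h post-dosing; DMSO served as negative control.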

[18] = BSK_KF3CT_SRB: Viability Assessment in the BioMAP Diversity Plus: KF3CT Assay (AID 2283069); conditions: primary human keratinocytes with fibroblasts;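 note: total protein by sulforhodamine B staining as a cytotoxicity measure; read 24 h after compound addition; fitted for both signal gain and loss against DMSO baseline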
Procedure, shortened: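 Human keratinocyte and foreskin fibroblast co-culture exposed to chemical for 24 h. Total protein measured in parallel cultures by 0.1% sulforhodamine B staining after 10% TCA fixation, read at 560 nm; bidirectional fit relative to DMSO.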

Measured: AC50

c1ccc2c(c1)-c1ccc3ccc4cccc5cc-2c1c3c45
inactive: [1] | [2] | [3] | [4] | [5] | [6] | [7] | [8] | [9] | [11] | [12] | [13] | [14] | [15] | [16] | [17] | [18]
active: [10] 0.0865 µM

COC(=O)c1ccc(C(=O)OC)cc1
inactive: [1] | [2] | [4] | [5] | [6] | [7] | [8] | [9] | [10] | [11] | [12] | [13] | [14] | [15] | [16] | [17] | [18]

CCOC(=O)CCCCCCCCC(=O)OCC
inactive: [1] | [2] | [3] | [4] | [5] | [6] | [7] | [8] | [9] | [10] | [11] | [12] | [13] | [14] | [15] | [16] | [17] | [18]

c1ccc(Sc2ccccc2)cc1
inactive: [2] | [5] | [7] | [8] | [13] | [16] | [17]
active: [1] 29.8 µM | [3] 20 µM | [4] 29.3 µM | [6] 20 µM | [9] 29.6 µM | [10] 28.1 µM | [11] 39 µM | [12] 25.5 µM | [14] 30.2 µM | [15] 33.2 µM | [18] 35.5 µM

CC(C)(C)c1cccc(O)c1
inactive: [1] | [2] | [3] | [4] | [5] | [6] | [7] | [8] | [9] | [10] | [11] | [12] | [13] | [14] | [15] | [16] | [17] | [18]

C=C(C)C(=O)OCCC(F)(F)C(F)(F)C(F)(F)C(F)(F)C(F)(F)C(F)(F)C(F)(F)C(F)(F)F
inactive: [1] | [2] | [3] | [4] | [5] | [6] | [7] | [8] | [9] | [10] | [11] | [12] | [13] | [14] | [15] | [16] | [17] | [18]

C#C[C@]1(O)CC[C@H]2[C@@H]3CCc4cc(O)ccc4[C@H]3CC[C@@]21C
inactive: [1] | [2] | [3] | [4] | [5] | [6] | [7] | [8] | [10] | [11] | [12] | [13] | [14] | [15] | [16] | [17] | [18]
active: [9] 7.35 µM

Nc1ccc(N)c([N+](=O)[O-])c1
inactive: [1] | [2] | [4] | [5] | [6] | [7] | [8] | [10] | [11] | [12] | [13] | [14] | [15] | [16] | [17] | [18]
active: [3] 0.037 µM | [9] 13.4 µM

CC(=O)OCC=C(C)CCC=C(C)CCC=C(C)C
active: [3] 2.51 µM | [9] 17.4 µM | [10] 25.9 µM | [12] 26.3 µM
inactive: [1] | [2] | [4] | [5] | [6] | [7] | [8] | [11] | [13] | [14] | [15] | [16] | [17] | [18]

CC(=O)OC(C)(C)C1CC=C(C)CC1 (stereo not given)
active: [1] 28.6 µM | [5] 31.7 µM | [6] 34.8 µM | [9] 18.5 µM | [11] 36.7 µM
inactive: [2] | [3] | [4] | [7] | [8] | [10] | [12] | [13] | [14] | [15] | [16] | [17] | [18]

C=C1CC/C=C(\C)CC[C@@H]2[C@@H]1CC2(C)C
active: [1] 33.2 µM | [4] 30.1 µM | [6] 29 µM | [8] 33.9 µM | [9] 6.82 µM | [10] 24.5 µM | [11] 27.7 µM | [12] 27.5 µM | [13] 33.9 µM | [14] 29.7 µM | [15] 28 µM | [16] 30.3 µM | [17] 25.2 µM | [18] 28.1 µM
inactive: [2] | [3] | [5] | [7]

CCCCCCCCCC(=O)OCC
inactive: [2] | [4] | [7] | [8] | [11] | [12] | [13] | [14] | [16] | [17] | [18]
active: [1] 33 µM | [3] 30.4 µM | [5] 31.1 µM | [6] 31.1 µM | [9] 13.7 µM | [10] 30.2 µM | [15] 31.9 µM
